# This excerpt belongs to a sample that is enriched for hits.
# nsP2pro primary – inhibitors of chikungunya virus nsP2 protease; FRET peptide cleavage, nsP2pro, fluorescence 1 h; Potency, µM (highest dose often 24.9 µM), for inactives: at the top dose activity change, negative = inhibition, most hits filed as inhibitors; 31,000 compounds, 1.1% hits; calls by dose curve; further: nearly all actives have a fitted effect of over 60% in size
#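 Recombinant nsP2pro (150 nM) was preincubated with compound 15 min at room temperature in 10 mM Tris-HCl pH 8.0, 0.01% Tween 20. Peptide 2 FRET substrate (2.5 uM) was then added and fluorescence read after 1 h. Seven-point series, up to 25 uM.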
# An asterisk follows results filed as active; i = inactive; ! = repeats disagree; [ ] = remark or other dose. On the % scale 0 is the no-effect control and ±100 the full control effect; potency means the concentration at half of the fitted maximal effect.
SMILES,nsP2pro primary
O=C(Nc1cccc(Cl)c1)c1cc(-c2ccc[nH]2)n[nH]1,11.3%
Cc1cc(NC(=O)Nc2nnc(C3CCCCC3)s2)ccc1Cl,-2.2%
C/C(=C/CO)CC[C@@H]1[C@@]2(C)CCC[C@](C)(C(=O)O)C2CC[C@@]1(C)O (stereo partly drawn),13.2%
CSc1ccccc1-c1ncc(C)c(NCc2ccc(-c3cccnc3)cc2)n1,-38.7%
CCOC(=O)N1CCc2c(sc(NCc3cccs3)c2C(=O)Nc2cc(OC)ccc2OC)C1,11.2µM*
O=C(OCCN(CCO)CCO)c1ccccc1O,-20.2%
CN1CC(=O)N(C2CCCNCC2)Cc2c1ncnc2N1CCCC1CO (stereo not drawn),-29.0%
COc1ccc(C(=O)NCC(c2cccnc2)N2CCN(c3ccccc3)CC2)cc1 (stereo not drawn),-10.2%
Cc1[nH]cnc1CN1CCc2nc(C(=O)NCCOc3ccccc3)oc2CC1,i
O=C(Nc1ccccc1F)N1CC2CCC(C1)N2Cc1ccc(-c2cc(F)cc(F)c2)cc1,-2.9%
CC(C)(C[C@@](O)(Cc1cc2ccncc2[nH]1)C(F)(F)F)c1cc(F)ccc1O,36.3%
CCC[C@H](N[C@@H](C)C(=O)N1[C@H](C(=O)O)C[C@@H]2CCCC[C@@H]21)C(=O)O,-13.1%
Cc1onc(-c2ccc(F)cc2)c1COc1ccc(C(=O)N2CCS(=O)(=O)CC2)cn1,-11.2%
CC(C)(C)OC(=O)N1CCC(c2c(C(=O)NCCN3CCc4ccccc4C3)cnn2-c2ccc(F)cc2F)CC1,-2.7%
C=C/C=C/C[C@@H](C)[C@@H](O)[C@H]1C(=O)N[C@@H](CC)C(=O)N(C)CC(=O)N(C)[C@@H](CC(C)C)C(=O)N[C@@H](C(C)C)C(=O)N(C)[C@@H](CC(C)C)C(=O)N[C@@H](C)C(=O)N[C@H](C)C(=O)N(C)[C@@H](CC(C)C)C(=O)N(C)[C@@H](CC(C)C)C(=O)N(C)[C@@H](C(C)C)C(=O)N1C,0.0%
CC#C[C@@H](CC(=O)O)c1ccc(OCc2cccc(-c3ccc(C(F)(F)F)cc3)c2)cc1,452.0%
C[C@]1(OC(=O)/C=C\c2ccc(O)cc2)C[C@@H](O)[C@]2(O)C=CO[C@@H](O[C@@H]3O[C@H](CO)[C@@H](O)[C@H](O)[C@H]3O)C12 (stereo partly drawn),7.1%[10 µM]
CCCCCCCCCC(=O)O,-15.7%
CCn1ccnc1CNC(=O)c1cc(OC)ccc1OC1CCN(C(=O)C2CC2)CC1,i
CCN1CCOC(=O)C1CC(=O)Nc1ccccc1C(F)(F)F (stereo not drawn),11.2µM*
O=C1CC2(CCN(C(=O)C3CCCN3C(=O)c3ccc(Cl)nc3)CC2)Oc2ccccc2N1 (stereo not drawn),-5.9%
CCc1cc(C(=O)Nc2sc(C)c(CC)c2C#N)no1,11.2µM*
O=C(Nc1nc(-c2ccccc2)cs1)c1ccncc1NS(=O)(=O)c1ccccc1,i
Cc1ccc(NC(=O)Nc2cc(C(F)(F)F)ccc2F)cc1Nc1ccc2c(c1)NC(=O)/C2=C\c1ccc[nH]1,9.6%
Cn1cc(S(=O)(=O)c2ccc(Cl)cc2)c2cccc(N3CCNCC3)c21,101.8%
SMILES,nsP2pro primary
CC[C@@]1(O)CC2CN(CCc3c([nH]c4ccccc34)[C@](C(=O)OC)(c3cc4c(cc3OC)N(C)C3[C@@](O)(C(N)=O)[C@H](O)[C@]5(CC)C=CCN6CC[C@@]43[C@@H]65)C2)C1 (stereo partly drawn),15.3%
COc1ccc(C(=O)n2nc(-c3ccco3)nc2NCc2cccs2)cc1OC,12.6µM*
CNCC(=O)OCc1cccnc1N(C)C(=O)OC(C)[n+]1cnn(C[C@](O)(c2cc(F)ccc2F)[C@@H](C)c2nc(-c3ccc(C#N)cc3)cs2)c1 (stereo partly drawn),14.4%
O=C(NCc1ccccc1)c1cn(C2CNC2)nn1,-29.8%
CCCCCCCCCCCCCCCC(=O)OCC(=O)[C@@]1(O)[C@H](C)C[C@H]2[C@@H]3CCC4=CC(=O)C=C[C@]4(C)[C@@]3(F)[C@@H](O)C[C@@]21C,-4.7%
Cc1cc(NS(=O)(=O)CCNC(=O)Cc2ccc(Cl)c(Cl)c2)no1,4.9%
CC1(C)C(/C=C/C=C/C=C/C=C2/N(CCCCS(=O)(=O)O)c3ccc4ccccc4c3C2(C)C)=[N+](CCCCS(=O)(=O)[O-])c2ccc3ccccc3c21,-3.8%
O=C[C@H](O)[C@@H](O)[C@H](O)[C@H](O)CO[C@@H]1O[C@H](CO)[C@@H](O)[C@H](O)[C@H]1O,-17.5%
CN1CCCC2(C1)CN(C)c1ccc(C(=O)NCC3CCCCC3)cc12 (stereo not drawn),i
Cc1ccc(NC(=O)CN2C(=O)N/C(=C\c3cccn3-c3ccc(C(=O)NOCc4ccccc4)cc3)C2=O)cc1,i
Cc1cc(N2CCOCC2)ccc1Nc1nc(NC2CCCCC2)c2[nH]cnc2n1,51.2%
O=C(Nc1cccc(F)c1)[C@@H]1C[C@@H](c2cccc(C(F)(F)F)c2)N(CC2CCOCC2)C1,i
CC(=O)O[C@@H]1CC2C(C)(C)C(=O)C=C[C@]2(C)C2CC[C@]3(C)C(=CC(=O)O[C@H]3c3ccoc3)[C@@]21C (stereo partly drawn),1.6%
Cc1cc(OCC(O)CN2CCN(c3cccc(Cl)c3)CC2)ccc1Cl (stereo not drawn),11.2µM*
O=C(NCc1cccc(F)c1)c1nc2c(o1)CCN(CC1CCCC1)CC2,3.55µM*
Cc1ccc(S(=O)(=O)Nc2ccccc2C(=O)Nc2ccc(-c3ccccc3)cn2)cc1,i
CCOC(=O)[C@H](CCc1ccccc1)N[C@@H](C)C(=O)N1CCC[C@H]1C(=O)O,3.4%
C=C(C)C(=O)O[C@H]1[C@H]2C(=C)C(=O)O[C@@H]2C[C@@H](C)[C@@H]2O[C@@H]2C(=O)[C@](C)(O)[C@@H]1OC(=O)C(=C)C,-3.2%[10 µM]
CC(C)(CO)c1cc2cc(NC(=O)C3(c4ccc5c(c4)OC(F)(F)O5)CC3)c(F)cc2n1C[C@@H](O)CO,10.3%
COCCn1c(C)cnc1CCNS(=O)(=O)c1c(C)nn(C)c1C,10µM*
C/C=C/C=C/C=C/C(=O)N(C)C(C(=O)NC(C)C(=O)N1CCCC1C(N)=O)C(C)C (stereo not drawn),-21.0%[10 µM]
COc1ccc(C#Cc2ccc(C(=O)N3CCC[C@@H](CO)C3)cc2)cc1,-5.8%
CN1CC(O)CN([S+](=O)([O-])c2cccs2)CC1=O (stereo not drawn),-12.0%
O=C(NCC1CC1)c1nc2c(o1)CCN(CCCc1ccccc1)CC2,10µM*
O=C(O)Cc1nn(Cc2nc3cc(C(F)(F)F)ccc3s2)c(=O)c2nccnc12,-8.7%
SMILES,nsP2pro primary
C[C@@](Cc1ccc(O)c(O)c1)(NN)C(=O)O,11.1µM*
Cc1cccc(Nc2ccccc2C(=O)O)c1C,1.1%
OCC(O)CCO/N=C1/C(c2c(O)[nH]c3ccccc23)=Nc2ccccc21 (stereo not drawn),16.2%
CCOC(=O)c1cnn(-c2ccccc2)c1NC(=O)c1cc2nc(-c3ccco3)cc(C(F)(F)Cl)n2n1,11.1µM*
O=C(/C=C/c1cccnc1)c1ccncc1,25.7%
CCN1CCN(c2ncc3c(n2)CCN(Cc2ccc(OC)c(OC)c2)C3)CC1,11.2µM*
O=NCc1ccc([N+](=O)[O-])o1,-22.8%
CC(C)c1ccc(NC(=O)c2cccs2)c(-c2nc3ccccc3[nH]c2=O)c1,-3.5%
Cc1cc(C)nc(NC(=S)N2CCN(c3ccc([N+](=O)[O-])cc3Cl)CC2)c1,-6.2%
CS(=O)(=O)c1ccc(CN2CCC(C(O)c3ccccn3)CC2)cc1 (stereo not drawn),11.2µM*
CCN(CC)C(=O)N[C@@H]1C=C2c3cccc4[nH]cc(c34)C[C@@H]2N(C)C1,12.4µM*
CC(C)COC(=O)c1ccc(N)cc1,-2.4%
O=C(Nc1ccc(Cl)c(-c2nc3cc(Cl)ccc3o2)c1)c1cc([N+](=O)[O-])ccc1N1CCOCC1,-11.7%
CCCc1noc(-c2cccn3c(CNC(=O)c4ccc(OCC)cc4)nnc23)n1,i
CCOC(=O)c1ccc(N2C(=O)c3n[nH]c(-c4ccco4)c3C2c2cccc(F)c2)cc1 (stereo not drawn),17.6%
CC(C)C(=O)NCC1(N(C)C)CCCCC1,13.1%
N#Cc1cccc(S(=O)(=O)Nc2cnccc2C(=O)Nc2nc(-c3ccccc3)cs2)c1,0.6%
O=C1OC(/C=C/c2ccccc2)=NC/1=C\c1cccnc1,7.8%

# Source: PubChem
